Assay [1] is described as follows: Confirmation and Secondary Assay for Modulators of Hemoglobin Beta Chain Splicing at IVS2 654 locus (AID 910).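 Also: HeLa cells stably carrying EGFP split by mutant beta-globin IVS2-654 intron; per-well total GFP intensity by laser scanning cytometry after 2-day treatment.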 In outline:
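Readout: per-well total peak green fluorescence (488 nm ex, 500–520 nm em) from objects 5–250 µm, reflecting correct splicing of an EGFP-654 reporter. Compounds were applied for 2 days at 37 °C to overnight-plated HeLa EGFP-654 cells; controls were DMSO and 500 nM IVS2-654 PNA.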

For assay [2], the target named is ATP-dependent 6-phosphofructokinase (Trypanosoma brucei brucei) (UniProt O15648). The experiment in a line: qHTS Assay to Find Inhibitors of T. brucei phosphofructokinase: hit validation (AID 492961).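 Also: luminescence reports ADP formed as PFK phosphorylates fructose-6-phosphate with ATP.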 In outline: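 ADP-Glo luminescence read-out of ADP formed by 1.25 nM PFK from 0.1 mM ATP and 0.5 mM F6P (TEA pH 8.0, 45 min, RT). Compounds titrated; activity normalized to no-enzyme and full-enzyme controls.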
Sequence of ATP-dependent 6-phosphofructokinase (Trypanosoma brucei brucei) (O15648 whole entry, looked up): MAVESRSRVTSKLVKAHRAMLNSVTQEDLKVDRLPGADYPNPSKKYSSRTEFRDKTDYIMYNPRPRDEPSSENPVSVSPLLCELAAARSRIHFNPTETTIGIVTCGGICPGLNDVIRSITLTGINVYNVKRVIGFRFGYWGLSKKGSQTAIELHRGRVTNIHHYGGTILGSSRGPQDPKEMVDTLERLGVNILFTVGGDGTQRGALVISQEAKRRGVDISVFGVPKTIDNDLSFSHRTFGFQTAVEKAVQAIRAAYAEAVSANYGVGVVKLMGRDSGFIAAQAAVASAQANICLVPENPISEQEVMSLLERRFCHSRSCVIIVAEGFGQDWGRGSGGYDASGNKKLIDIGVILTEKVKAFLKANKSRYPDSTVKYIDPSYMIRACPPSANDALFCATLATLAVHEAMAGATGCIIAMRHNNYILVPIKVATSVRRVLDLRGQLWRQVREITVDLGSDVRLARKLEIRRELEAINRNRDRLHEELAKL

Assay [3] in a line: S16 Schwann cell PMP22 intronic element beta-lactamase assay (AID 624044; calls by dose curve; also: nearly all actives have a fitted effect of over 15% in size; also: potency is read from the fitted curve at half-maximal effect). Put shortly: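 Beta-lactamase reporter under a PMP22 intronic regulatory element in stable S16 rat Schwann cells; 24 h compound exposure. 460 nm blue signal normalized between DMSO (0%) and potassium clavulanate, with 535 nm FRET tracking viability; curves classed by r2 and response.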
Assay [4] deals with ATS189. The experiment in a line: qHTS profiling for inhibitors of Plasmodium falciparum proliferation (AID 504749). Also: nearly all actives have a fitted effect of over 60% in size. Also: potency is read from the fitted curve at half-maximal effect. As to conditions: P. falciparum in erythrocytes, SYBR Green DNA, 72 h; series mostly up to 12.8 µM. Put shortly:
(§1)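 SYBR Green fluorescence of parasite DNA, read after lysis and overnight dark incubation, measured growth over 72 h in erythrocyte culture at 0.3% parasitemia and 2.5% hematocrit. Data normalised to DMSO and 0.29 uM artemisinin, with plate-drift correction.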

In assay [5] the test system is ATS95. The assay is described as above. As to conditions: P. falciparum in erythrocytes, SYBR Green DNA, 72 h; series mostly up to 12.8 µM. In outline: as §1
Assay [6] has as its system CP203. Described as above. As to conditions: P. falciparum in erythrocytes, SYBR Green DNA, 72 h; series mostly up to 12.8 µM. Put shortly: as §1
Assay [7] concerns CP247. The assay is described as above. The note with it: P. falciparum in erythrocytes, SYBR Green DNA, 72 h; series mostly up to 12.8 µM. In outline: as §1
For assay [8], the system named is CP250. The assay is described as above. As to conditions: P. falciparum in erythrocytes, SYBR Green DNA, 72 h; series mostly up to 12.8 µM. In outline:
as §1

Assay [9] relates to CP260. The assay is described as above. The note with it: P. falciparum in erythrocytes, SYBR Green DNA, 72 h; series mostly up to 12.8 µM. In outline:
as §1

Assay [10] deals with CP266. The description is as above. The note with it: P. falciparum in erythrocytes, SYBR Green DNA, 72 h; series mostly up to 12.8 µM. In outline: as §1
For assay [11], the system named is CP297. The assay is described as above. The note with it: P. falciparum in erythrocytes, SYBR Green DNA, 72 h; series mostly up to 12.8 µM. Put shortly: as §1
Assay [12] has as its system CP335. Described as above. The note with it: P. falciparum in erythrocytes, SYBR Green DNA, 72 h; series mostly up to 12.8 µM. In outline:
as §1

The subject of assay [13] is DIV17. The assay is described as above. The note with it: P. falciparum in erythrocytes, SYBR Green DNA, 72 h; series mostly up to 12.8 µM. In outline: as §1
Assay [14] has as its system Dd2. The assay is described as above. As to conditions: P. falciparum in erythrocytes, SYBR Green DNA, 72 h; series mostly up to 12.8 µM. Put shortly:
as §1

The subject of assay [15] is HB3. The description is as above. As to conditions: P. falciparum in erythrocytes, SYBR Green DNA, 72 h; series mostly up to 12.8 µM. Put shortly: as §1
Assay [16] relates to ICS. Described as above. As to conditions: P. falciparum in erythrocytes, SYBR Green DNA, 72 h; series mostly up to 12.8 µM. Put shortly: as §1
The test system of assay [17] is P93_24. Described as above. The note with it: P. falciparum in erythrocytes, SYBR Green DNA, 72 h; series mostly up to 12.8 µM. In outline:
as §1

In assay [18] the test system is P94_40. The assay is described as above. As to conditions: P. falciparum in erythrocytes, SYBR Green DNA, 72 h; series mostly up to 12.8 µM. In outline:
as §1

Assay [19] relates to TAB113. The assay is described as above. The note with it: P. falciparum in erythrocytes, SYBR Green DNA, 72 h; series mostly up to 12.8 µM. In outline: as §1
The test system of assay [20] is TAB165. The assay is described as above. As to conditions: P. falciparum in erythrocytes, SYBR Green DNA, 72 h; series mostly up to 12.8 µM. In outline:
as §1

Molecules are shown by their SMILES. Inconclusive results are not listed. Calls of active or inactive are those of the source. Unless noted, calls follow the shape of the dose curve; as a rule, active = well fitted curve in the direction sought with a large enough effect; inconclusive = small, poorly fitted or top-dose-only effect, or another doubt; inactive = no such curve, though single readings can be large; an effect the other way counts as inactive or inconclusive.

`OCC1O[C@H](OC2C(CO)O[C@@](O)(CO)C2O)C(O)C(O)C1O` (some centres not stated): the Potency entry in [1], in assay [3], in [4], in assay [5], in assay [6] and in assay [7] was “inactive” throughout. For the same molecule, the Potency result in assay [8], in assay [9], in [10], in [11], in assay [12] and in assay [13] was “inactive” each time. Besides, the Potency result in assay [14], in assay [15], in assay [16], in assay [17], in assay [18] and in assay [19] was “inactive” in each case. Moreover, in assay [20], the Potency entry is “inactive”. For the same molecule, the outcome in assay [2] was inactive.

As to `CCOC(=O)C1=CC(OC(CC)CC)C(NC(C)=O)C(N)C1` (configuration not stated), the Potency result in [1], in assay [3], in assay [4], in assay [5], in assay [6] and in [7] was “inactive” in each case. The Potency result in assay [8], in assay [9], in [10], in [12], in assay [14] and in assay [15] was “inactive” each time. In addition, the Potency result in assay [17], in [18], in assay [19] and in assay [20] was “inactive” throughout. Further, the outcome in assay [2] was inactive.

`Cc1cc(O)c(C=O)c2c1C(=O)Oc1c(C)c(O)c3c(c1O2)C(O)OC3=O` (configuration not stated): the Potency entry in [1] is “inactive”.

With `COc1ccc(CC(N)C(=O)NC2C(CO)OC(n3cnc4c(N(C)C)ncnc43)C2O)cc1` (configuration not stated), the Potency entry in assay [1] is “inactive”. Also, in assay [2], the outcome was inactive. Also, the Potency was 7070 nM (active) in assay [3]; 794 nM (active) in assay [4]; 1000 nM (active) in assay [5]; 1510 nM (active) in assay [6]; 891 nM (active) in assay [7]; 1260 nM (active) in assay [8]. In addition, the Potency in assay [9] is 891 nM (active); in [10], 1200 nM (active); in assay [11], 1200 nM (active); in assay [12], 757 nM (active); in [13] it was 757 nM (active); in assay [14], 355 nM (active). The Potency in [15] is 1000 nM (active); in assay [16], 316 nM (active); in [17], 708 nM (active); in [18] it was 891 nM (active); in assay [19] it was 1000 nM (active); in assay [20] it was 794 nM (active).

As to `CCC(CCC(C)C1CCC2C3CC=C4CC(O)CC[C@@]4(C)C3CC[C@@]12C)C(C)C` (some centres not stated), the Potency entry in assay [1], in assay [3], in assay [4], in assay [5], in assay [6] and in assay [7] was “inactive” each time. For the same molecule, the Potency result in assay [8], in assay [9], in assay [10], in assay [11], in [12] and in assay [13] was “inactive” throughout. Moreover, the Potency result in assay [14], in assay [15], in [16], in assay [17], in assay [18] and in assay [19] was “inactive” in each case. Besides, in assay [20], the Potency result is “inactive”. Moreover, in assay [2], the molecule was called inactive.

`CCC(=O)O[C@@]1(C(=O)CCl)C(C)CC2C3CCC4=CC(=O)C=C[C@@]4(C)[C@]3(F)C(O)C[C@]21C` (some centres not stated): the Potency result in assay [1] and in [3] was “inactive” throughout. Moreover, the outcome in assay [2] was inactive. The Potency is 11200 nM (active) in assay [5]; 13500 nM (active) in assay [6]; 10000 nM (active) in assay [9]; 10700 nM (active) in assay [12]; 15100 nM (active) in [13]; 10000 nM (active) in assay [16]. In addition, the Potency in assay [17] is 7940 nM (active); in assay [18], 11200 nM (active).

`Nc1nc2ncc(CNc3ccc(C(=O)NC(CCC(=O)O)C(=O)O)cc3)nc2c(=O)[nH]1` (configuration not stated): the Potency result in [1], in [3], in assay [4], in assay [6], in assay [7] and in assay [8] was “inactive” in each case. The Potency result in [9], in assay [10], in assay [11], in assay [12], in [13] and in assay [14] was “inactive” throughout. Further, the Potency entry in [15], in assay [16], in assay [17], in [18], in assay [19] and in [20] was “inactive” throughout.

These data come from PubChem BioAssay (NCATS).
